# In PubChem BioAssay AID1851 (National Center for Advancing Translational Sciences (NCATS), 2009):
# Out of some 16,000 compounds screened, about 5,800 (36%) were called active. Another 23% or so got no clear call; they are omitted. The list shows a part of the results. A number with no mark means an inactive call. Calls follow the shape of the dose curve; as a rule, active = well fitted curve in the direction sought with a large enough effect; inconclusive = small, poorly fitted or top-dose-only effect, or effect the other way; inactive = no such curve, though single readings can be large or run the other way.
# Target: Cytochrome P450 2C19 (Homo sapiens) (UniProt P33261)
# Sequence (P33261 whole entry, looked up): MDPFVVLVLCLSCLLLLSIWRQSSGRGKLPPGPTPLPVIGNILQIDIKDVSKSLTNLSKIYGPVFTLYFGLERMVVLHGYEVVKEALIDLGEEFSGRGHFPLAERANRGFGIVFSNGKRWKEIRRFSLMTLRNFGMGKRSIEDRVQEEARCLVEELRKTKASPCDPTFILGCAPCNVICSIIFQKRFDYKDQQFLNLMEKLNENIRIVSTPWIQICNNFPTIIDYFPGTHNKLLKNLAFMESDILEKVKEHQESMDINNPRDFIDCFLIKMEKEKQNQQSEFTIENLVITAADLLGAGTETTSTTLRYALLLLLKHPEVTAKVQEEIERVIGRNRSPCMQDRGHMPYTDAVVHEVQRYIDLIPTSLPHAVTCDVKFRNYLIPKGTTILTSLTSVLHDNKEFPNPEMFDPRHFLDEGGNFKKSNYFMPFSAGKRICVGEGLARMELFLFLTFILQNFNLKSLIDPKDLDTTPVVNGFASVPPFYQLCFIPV
# Assay: Cytochrome panel assay with activity outcomes
# Details: recombinant CYP, pro-luciferin dealkylation, luminescence, p450-cyp2c19; series mostly up to 57.1 µM; activity, negative = inhibition: at the top concentration
# % is scaled to controls: 0 for no effect and ±100 for the full control effect.
Compound,AC50,"activity, negative = inhibition"
CCN(c1ccccc1)S(=O)(=O)c1ccc(NC(=S)NC(=O)c2cccs2)cc1,3.98 µM (active),–
CN(Cc1ccccc1)C(=O)CC(c1ccccc1)c1cc(Cl)ccc1O (stereo not given),1.78 µM (active),–
CON1C(=O)C(=O)N(OC)C2CCCCC21 (stereo not given),–,24.9%
Cc1ccccc1N1CCN(S(=O)(=O)C[C@@]23CC[C@H](C[C@H]2NC(=O)[C@@H](N)CCS(C)(=O)=O)C3(C)C)CC1,–,-31.2%
Cn1cccc1C(=O)N1CCC[C@@]2(CCN(c3ccccc3)C2)C1,5.01 µM (active),–
COc1ccccc1CN1CC2(CCN(C(=O)c3cnccn3)CC2)C1,–,37.1%
COc1ccc(CCC(C)NC2C3CC4CC(C3)CC2C4)cc1 (stereo not given),25.1 µM (active),–
CCn1c(-c2ccc(N(C)C)cc2)nc2ccccc21,39.8 µM (active),–
O=C(O)NCC1CCCCC1 (tested in a mixture with another compound),–,-22.4% [at 11.4 µM]
CN(C)Cc1ccccc1-c1cc(NC2CC2)ncn1,–,18.5%
Cc1ccc(S(=O)(=O)Oc2ccc(C3C4=C(CCCC4=O)OC4=C3C(=O)CCC4)cc2)cc1,4.47 µM (active),–
O=c1c(-c2cc(F)cc(F)c2)nc2cnc(N3CCOCC3)nc2n1-c1ccccc1,–,-8.88%
COc1ccc2[nH]cc(CCNc3ncncc3-c3ccccc3C(F)(F)F)c2c1,0.251 µM (active),–
CC(C)=NNc1ncnc2nc[nH]c12,–,43.1% [at 11.4 µM]
CS[C@@H](CC(=O)O)C(=O)O,–,17.7% [at 11.4 µM]
CCn1c(SCC(=O)Nc2ccc3c(c2)OCCO3)nc2c(c1=O)SC(C)C2 (stereo not given),8.91 µM (active),–
Cc1cccc(NC(=S)N2CCC(N(C)CC3CCCO3)CC2)c1C (stereo not given),–,-10.8%
CCNc1ncc2nc(-c3cc(F)cc(F)c3)c(=O)n(CCC#N)c2n1,–,14.4%
COc1ccc(N2CCN(CCNC(=O)c3c(C)cc(=O)oc3C)CC2)cc1,–,-20.5%
CO/N=C(/C)CCC(=O)OC[C@@H]1O[C@H](C#Cc2ccccc2)C=C[C@@H]1Oc1ccc(C)cc1,3.98 µM (active),–
COc1ccc(C)cc1NC(=O)CN1CCN(S(=O)(=O)c2ccc(F)cc2)CC1,2.82 µM (active),–
CCOc1ccc2c(ccc(/C=C\c3cc(C)c4cccnc4c3O)[n+]2C)c1,–,27.7% [at 11.4 µM]
Cc1cccc(C(=O)O)c1C[C@H]1NCC[C@H]2c3ccccc3N[C@@H]12,–,3.69% [at 11.4 µM]

Compound,AC50,"activity, negative = inhibition"
C(=N\Nc1nc(Nc2ccccc2)nc(N2CCOCC2)n1)/c1c[nH]c2ccccc12,8.91 µM (active),–
COC(=O)c1ccccc1NC(=O)C1CCN(C(=O)c2ccc(OC)cc2)CC1,14.1 µM (active),–
Cc1cc(C)c2[nH]c(=O)c(CN(Cc3ccco3)C(=O)c3cccs3)cc2c1,1.78 µM (active),–
Cc1cccc(Nc2ccccc2C(=O)OCC(=O)NCc2ccco2)c1C,5.01 µM (active),–
Cc1ccccc1OCCNC(=O)c1ccccc1Sc1ccccc1C#N,8.91 µM (active),–
COC(=O)CCC(=O)NNC(=O)c1ccc(Br)cc1,–,-12.7%
Cc1noc(C)c1C(=O)N1CCC[C@@]2(CCN(Cc3ccccc3)C2)C1,inactive,–
Fc1cccc(F)c1C(Nc1nncs1)Nc1nncs1,–,7.56% [at 11.4 µM]
CC(=O)N1CCC2(CCN(Cc3ccncc3)CC2)CC1,–,2.56%
COc1ccc(C(=O)/C=C2/c3ccccc3CC(C)(C)N2C)cc1,15.8 µM (active),–
Cc1cc2c(cc1C)NC1=C(N2)O[C@H](c2c[nH]c3ccc(COc4ccccc4)cc23)C1=O,0.501 µM (active),–
O=[N+]([O-])c1ccccc1N/N=C/c1c[nH]c2ccccc12,10 µM (active),–
CNC(=O)c1nnn(Cc2ccccc2)c1NC(=O)C(F)(F)F,–,-10.7%
CN(Cc1cc(C(C)(C)C)cc(Br)c1O)Cc1cc(C(C)(C)C)cc(Br)c1O,3.16 µM (active),–
NC(N)=NC(N)=Nc1c(F)c(F)c(F)c(F)c1F,–,-5.72% [at 11.4 µM]
COC(=O)c1cccc(C(=O)Nc2ccc(C)cc2)n1,11.2 µM (active),–
N#CCCn1c(=O)cnc2cnc(N3CCNCC3)nc21,–,33.4%
Cc1ccc(S(=O)(=O)Nc2ccc(=O)n(Cc3ccc(Cl)c(Cl)c3)c2)cc1,0.158 µM (active),–
CCOC(=O)c1sc(N(Cc2ccccc2)C(=O)CN2C(=O)CN(C)C2=O)nc1C,15.8 µM (active),–
COc1ccc(C2(CNC(=O)/C=C/c3ccco3)CCCC2)cc1OC,7.94 µM (active),–
Cc1cc(C)c(C(N)=O)c(SCC(=O)c2ccc(Cl)cc2)n1,8.91 µM (active),–
COc1ccc(-c2nc3cnc(Nc4ccccc4)nc3n(Cc3cccs3)c2=O)cc1,–,-32.2%
Cn1c(=S)c2[nH]c(SCc3cccnc3)nc2n(C)c1=O,–,23.1% [at 11.4 µM]

Compound,AC50,"activity, negative = inhibition"
CN(C)C(=O)/N=N\C(=O)N(C)C,–,-47.9%
O=C(O)CCCSc1nc2ccccc2s1,–,20.2% [at 11.4 µM]
COCCn1c(=O)c(-c2ccc(F)cc2)nc2cnc(N(C)C)nc21,–,-11.5%
O=C(c1ccc(F)cc1)C1CCN(CCCCc2ccccc2)CC1,–,-26%
COc1ccc(CN[C@H](C)C(=O)O)cc1,–,24.9% [at 11.4 µM]
COc1ccccc1CCn1c(=O)c(-c2ccc(Cl)cc2)nc2cncnc21,0.398 µM (active),–
C#CCSc1nncn1C(=O)/C=C/c1ccccc1,15.8 µM (active),–
Cc1n[nH]c(C)c1S(=O)(=O)N1CCOCC1,–,2.95%
CS(=O)(=O)Nc1ccc(Nc2c3ccccc3nc3ccccc23)cc1,–,-0.835% [at 11.4 µM]
Cc1ccc(-n2c(C)nnc2SCC(=O)N2CCc3ccccc3C2)cc1C,22.4 µM (active),–
O=C1C(=O)N(c2cccc(Cl)c2)C(c2ccccc2[N+](=O)[O-])/C1=C(\O)c1ccccc1 (stereo not given),20 µM (active),–
C[C@@H](CC(=O)O)[C@@H](N)C(=O)O,–,-23%
COc1cc2c(C(=O)NCc3ccc(C)o3)cn(CC(C)C)c(=O)c2cc1OC,35.5 µM (active),–
Cc1cccc(Nc2ccncc2S(=O)(=O)NC(=O)NC(C)C)c1,–,-12.7% [at 25.6 µM]
COc1cc(CNC(C)(C)CO)ccc1OCC(=O)Nc1ccc(Br)cc1,22.4 µM (active),–
C[C@H](N=C(NC#N)Nc1ccncc1)C(C)(C)C,–,5.2%
COc1ccccc1-c1nccc(NCc2ccccc2)n1,7.94 µM (active),–
Cc1ccc(-n2c(C)nc3c(cnn3-c3ccc(F)cc3)c2=O)cc1C,22.4 µM (active),–
COc1ccc2nc(C)cc(SCC(=O)NNC(=O)COc3ccc(C)cc3)c2c1,3.16 µM (active),–
C1CCC(N=C(NC23CC4CC(CC(C4)C2)C3)N2CCOCC2)CC1,–,28.2%
O=C(NC1CCCc2ccccc21)C1CCN(S(=O)(=O)N2CCCCCC2)CC1 (stereo not given),17.8 µM (active),–
COc1ccc2ccccc2c1/C=C\C(=O)c1ccccc1,0.316 µM (active),–
CCOc1ccc(N/N=C(/C#N)C(N)=O)cc1,4.47 µM (active),–

Compound,AC50,"activity, negative = inhibition"
Cc1ccccc1NS(=O)(=O)c1ccc2[nH]cc(C(=O)N(C)Cc3ccco3)c(=O)c2c1,25.1 µM (active),–
Clc1ccc(Cl)c(Nc2ccnc(SCc3ccccc3)n2)c1,5.01 µM (active),–
CN1CCC(n2[nH]c(-c3ccccc3)c(Cc3ccccc3)c2=O)CC1,–,-29.5% [at 11.4 µM]
CCN1C(=O)[C@H]2[C@H]3[C@H](O)[C@H](O)C/C(=N/OC[C@@H](O)[C@H]4O[C@H]5OC(C)(C)O[C@H]5[C@@H]4O)[C@@H]3CC[C@@H]2C1=O,–,15% [at 11.4 µM]
CCCC(=O)Nc1ccc(C(=O)/C=C/c2ccc(SC)cc2)cc1,2.51 µM (active),–
Cc1cccc(CNc2cc(-c3ccc(N(C)C)cc3)ncn2)c1,3.16 µM (active),–
O=C(O)CSc1cc(-c2ccccc2)nc2ccccc12,–,1.28% [at 11.4 µM]
Cc1ccc(NC(=O)c2c(C(F)(F)F)nn(C)c2SCc2cccc(C(F)(F)F)c2)cc1C,0.562 µM (active),–
COc1ccc(CNC(=O)C2CSC(=O)C2)cc1 (stereo not given),–,-5.06%
CC(C)N(CC(=O)O)CC(=O)O,–,-17.1% [at 11.4 µM]
O=C(O)c1cccnc1,–,6.1% [at 25.6 µM]
C=CCCCCCCCCC(=O)Nc1c[nH]c(=O)[nH]c1=O,–,-4.48%
CN(C)CCCN1CC(C(=O)O)CC1=O (stereo not given),–,4.71%
FC(F)(F)c1ccc(N2CCN(c3cc(-c4ccccc4)nc4ncnn34)CC2)nc1,3.55 µM (active),–
CC1CCN(C(=O)CSc2nc3cccnc3n2C)CC1,8.91 µM (active),–
O=[N+]([O-])c1ccc(N2CCN(CCOc3nonc3-c3ccccc3)CC2)c(Cl)c1,4.47 µM (active),–
Cc1cnc(CNc2ccnc(-c3cccnc3)n2)cn1,–,-6.65%
CCN(CC)c1ncnc2c1sc1nc(C)cc(C)c12,14.1 µM (active),–
NC1=N[C@H](c2ccc(Cl)cc2)N(c2ccc(S(=O)(=O)Nc3ncccn3)cc2)C(N)=N1,–,8.72% [at 11.4 µM]
Clc1ccc(-c2cc3ccccc3[nH]2)cc1,3.16 µM (active),–
COC(=O)c1ccc(Oc2nc(N(C)C)nc(N3CCOCC3)n2)cc1,14.1 µM (active),–
